# In the library only some 1.3% were active in any assay of this set; here they are far more common.
# NCF1 inh = inhibitors of human p47phox binding | AID 1274 | P14598 | p47phox/p22phox peptide binding, fluorescence polarization, 2 h | actives 0.53% (n = 220,000) | inhibition, % at 24.7 µM
# Target sequence (P14598 whole entry, looked up): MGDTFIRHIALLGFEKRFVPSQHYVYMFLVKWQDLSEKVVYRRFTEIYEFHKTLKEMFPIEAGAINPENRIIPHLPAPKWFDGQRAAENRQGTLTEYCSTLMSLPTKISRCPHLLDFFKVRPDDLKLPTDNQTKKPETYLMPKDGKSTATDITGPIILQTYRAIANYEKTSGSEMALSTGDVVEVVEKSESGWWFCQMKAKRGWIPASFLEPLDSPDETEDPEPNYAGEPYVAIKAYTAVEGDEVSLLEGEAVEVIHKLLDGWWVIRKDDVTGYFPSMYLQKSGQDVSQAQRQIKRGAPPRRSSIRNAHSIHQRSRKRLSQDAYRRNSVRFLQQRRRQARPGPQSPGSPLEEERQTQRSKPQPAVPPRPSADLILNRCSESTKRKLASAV
# SUMO HTRF inh = blocks human SUMOylation mediated by UBC9; P63279; inhibition, % at 35 µM; HTRF SUMOylation assay, SAE1/SAE2 + UBC9, in vitro; actives 0.36% (n = 290,000); in the data active means inhibition above about 50%, passing the limit was not always enough
# Target sequence (P63279 whole entry, looked up): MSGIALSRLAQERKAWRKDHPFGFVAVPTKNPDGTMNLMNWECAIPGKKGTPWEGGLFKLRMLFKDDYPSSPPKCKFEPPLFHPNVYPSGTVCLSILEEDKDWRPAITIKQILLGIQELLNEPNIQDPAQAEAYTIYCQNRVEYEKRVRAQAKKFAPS
# 14-3-3 Bad inh = disrupts binding of bovine 14-3-3 zeta to phospho-Bad peptide; TR-FRET 14-3-3zeta/Dy647-pBad peptide displacement, 1 h; inhibition, % at 21.7 µM; actives 0.71% (n = 220,000);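 active means inhibition above about 70%, limit read from the data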
# eIF4E 4G PPI = eIF4E/eIF4G interaction inhibition in translation initiation; inhibition, % at 21.7 µM; TR-FRET eIF4E-eIF4GI(517-606) binding, 2 h; P63073+Q04637; actives 0.37% (n = 220,000)
# A number is an active result; i = inactive; nt = not tested or not shown; [ ] = another dose, or the depositor's remark.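 How the source made its calls, unless noted: active means inhibition above about 30% (limit read from the data); inactive means the rest.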
SMILES,NCF1 inh,SUMO HTRF inh,14-3-3 Bad inh,eIF4E 4G PPI
O=C(CC1C(=O)NCCN1Cc1ccc(Cl)c(F)c1)NCC1CCOCC1 (configuration not stated),i,i,i,90.5
COc1ccccc1NC(=S)NCCSc1ccc(Cl)cc1,i,i,i,33
COc1cc(NC(=O)[C@@H](NC(=O)c2ccco2)C(C)C)c(OC)cc1NC(=O)c1ccccc1,i,i,i,i
CC(NCc1ccc(N(C)C)cc1)C1CC2CCC1C2 (configuration not stated),i,i,78,i
CCc1ccccc1NC(=O)N1CCCc2ccccc21,nt,i,nt,nt
CC1CCN(C(c2cccs2)c2nnnn2Cc2ccccc2)CC1 (configuration not stated),i,i,79,i
CN(C)c1ccc(/C=C/C=N/Nc2nc(N3CCOCC3)nc(N3CCOCC3)n2)cc1,i,i,i,i
O=C(Nc1ccc2oc(=O)ccc2c1)c1ccc(-c2ccc(Cl)cc2)o1,i,i,i,i
COc1ccc(-c2[nH]ncc2C=O)cc1OC,i,i,i,i
O=C(OCn1nnc2ccccc2c1=O)c1ccco1,i,i,i,i
O=C(Nc1ccc2oc(=O)ccc2c1)c1ccc(-c2cccc(Cl)c2)o1,i,nt,92.1,i
Cc1ccc(C)c(S(=O)(=O)NC(C)C(=O)NCc2ccccn2)c1 (configuration not stated),nt,i,nt,nt
O=S(=O)(c1cccs1)N1CN(C2CCCCC2)c2nc3ccccc3nc21,i,i,i,i
COc1ccccc1Oc1c(C)oc2cc(OC(=O)c3ccco3)ccc2c1=O,i,51.6,i,i
COc1ccc(/C=N/Nc2ncccc2[N+](=O)[O-])c(OC)c1,i,i,i,i
COc1ccc(C(O)c2nccc3cc(OC)c(OC)cc23)cc1OC (configuration not stated),i,i,91.9,i
CC(CN1CCN(C)CC1)OC(=O)c1ccccc1 (configuration not stated),i,i,71.1,i
Cc1cc(C)cc(NC(=S)N2CCC(NC(=O)c3ccccc3C)CC2)c1,i,i,i,i
COc1ccc(Nc2nc(=O)c3cc([N+](=O)[O-])ccc3s2)cc1,i,i,82,i
Cc1ccc(NC(=O)CCC(=O)N/N=C/c2cccs2)cc1,i,i,86,i
CN1CCN(CC(=O)N2CCn3c4c(c5cc(C6CCCCC6)ccc53)CCCC42)CC1 (configuration not stated),31,i,i,i
O=C(Nc1cccc(-c2nc3cccnc3s2)c1)c1cccnc1Cl,i,i,i,i
O=C1c2ccccc2C(=O)N1c1cccc2cccnc12,i,74,i,i
COc1ccc(C(=O)N2N=C(c3ccc(NS(C)(=O)=O)cc3)CC2c2cccs2)cc1 (configuration not stated),nt,i,nt,nt
Cc1ccc(NC(=O)Nc2ncccc2C)cc1,i,i,i,i
SMILES,NCF1 inh,SUMO HTRF inh,14-3-3 Bad inh,eIF4E 4G PPI
CCOc1ccc(OCC)c(S(=O)(=O)NCc2ccc3c(c2)OCO3)c1,66,i,i,i
O=C(Nc1ccc2oc(=O)ccc2c1)c1cc2ccccc2o1,32.2,i,i,i
COc1cc(/C=N/NC(=O)c2ccc(O)cc2)ccc1OCC(=O)N1CC(C)OC(C)C1 (configuration not stated),i,i,i,i
O=C1C=C(c2ccccc2)OC2(CCCC2)O1,i,i,i,i
O=C1C(=O)c2ccc(-c3ccccc3)cc2-c2ccccc21,i,97,i,i
C/C=C/c1ccc(OCCCn2cncn2)c(OC)c1,i,i,74,i
COc1ccc(OC)c(NC(=S)NCC(c2cccnc2)N2CCOCC2)c1 (configuration not stated),i,i,i,i
Cc1ccc(C(c2nnnn2CS(=O)(=O)c2ccc(C)cc2)N2CCCC2)cc1 (configuration not stated),39,i,i,i
CCCS(=O)(=O)N1CCN(Cc2ccccc2C(F)(F)F)CC1,i,i,i,i
O=C(N/N=C/c1ccc(O)cc1O)C(=O)N/N=C/c1ccc(O)cc1O,nt,95,nt,nt
COc1ccc(CCn2c(N)c(C(=O)NCc3ccco3)c3nc4ccccc4nc32)cc1,i,100.1,i,i
c1ccc(Cc2nn3c(COc4ccccc4)nnc3s2)cc1,i,i,i,i
CC(C)(C)c1nc(SCC(=O)N2CC(=O)Nc3ccccc32)c2ccccc2n1,i,i,i,i
CCN(CC)CCN1C(=O)C(=O)/C(=C(/O)c2ccc(C)cc2)C1c1cccnc1 (configuration not stated),i,i,i,97.3
Cc1ccc(S(=O)(=O)N2CCC(=O)N(C(COCc3ccc(C(F)(F)F)cc3)Cc3ccccc3)CC2)cc1 (configuration not stated),i,i,82,i
Cc1ccc(NC(=O)N(Cc2ccco2)Cc2cc3cc(C)cc(C)c3nc2Cl)cc1,160,i,i,i
Cc1ccccc1OCC(=O)Nc1ccc2c(c1)C(=O)c1ccccc1C2=O,i,i,i,i
O=C(CC(=O)NC1CCCCC1)N/N=C/c1ccccc1[N+](=O)[O-],nt,i,nt,nt
CC(C)CNc1cc(N2CCCC2)ccc1[N+](=O)[O-],59,i,i,i
COc1ccc(C(=O)Nc2ccccc2C(N)=O)cc1,i,i,i,100[fluorescence artefact?]
CN(CCC1CCOCC1)C(=O)C1CCC(=O)N(CCc2cccc(F)c2)C1 (configuration not stated),nt,i,nt,nt
Cc1ccc(NC(=O)Nc2ccno2)cc1,i,72,i,i
CC1(C)c2cc(Cl)ccc2-n2c1cc(O)c(-c1ccccc1)c2=O,i,i,i,70.5
CC1(C)CC(=O)C(C2C3=C(CC(C)(C)CC3=O)OC3=C2C(=O)CC(C)(C)C3)=C(O)C1,i,i,i,i
COc1cccc(/C=N/NC(=O)CNC(=O)COc2ccccc2)c1O,82,i,i,i
SMILES,NCF1 inh,SUMO HTRF inh,14-3-3 Bad inh,eIF4E 4G PPI
COc1ccc(N2Cc3ccc(C(=O)N/N=C\c4ccc(O)cc4O)cc3C2)cc1,nt,66,nt,nt
Cc1ccc(CNC(=O)Cn2ccc3cc(S(=O)(=O)N4CCCCCC4)ccc32)cc1,nt,i,nt,nt
Cc1ccc(S(=O)(=O)/N=C2/NC(=O)/C(=C\c3cc(Br)cc(Br)c3O)S2)cc1,nt,62,nt,nt
O=C(CCC(=O)N1CCOc2ccc(Cl)cc21)NCCN1CCOCC1,nt,i,nt,nt
CCOc1ccc(CCNC(=O)c2cc(C)nn2-c2ccccc2)cc1,i,i,i,i
O=C(Nc1ccc2c(c1)OCCO2)c1c(F)c(F)c(F)c(F)c1F,63.5,i,i,i
O=C1C(Nc2ccc(O)cc2)=C/C(=N/S(=O)(=O)c2cccs2)c2ccccc21,30.8,i,i,i
O=C(CSc1nc2nc(-c3cccs3)cc(C(F)(F)F)c2c(=O)[nH]1)Nc1ccc(F)c(F)c1,i,55.5,i,i
COc1cc(CN2CCC(C(=O)NC3CCCC3)CC2)ccc1O,i,i,77,i
N#Cc1c(NC(=S)NC(=O)c2ccccc2)sc2c1CCC2,i,i,i,i
CCCCOCC1CC(CC#CCN2CCCCC2)C(=O)O1 (configuration not stated),i,i,78,i
COc1ccc(-c2nnc3n2-c2ccccc2SC3)cc1OC,i,i,78,i
